In PubChem BioAssay (EPA / NIEHS):
Calls of active or inactive are those of the source. How the source made its calls: active means hit-call score of the fitted dose curve at least 0.9, where 1 is the maximum; inactive means score below 0.9.

Assays:
Conditions in all cases: mRNA level, 48 h; actives raise or lower the signal
[1] = read-out: Insulin-like growth factor-binding protein 1 (IGFBP1), IGFBP1 (gene 3484); experiment: LTEA_HepaRG_IGFBP1: Life Technologies and Expression Analysis (LTEA) Assay for Insulin-like growth factor-binding protein 1 (IGFBP1) using HepaRG (AID 2283508)
In short: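 HepaRG cells, plated 48 h then switched to serum-free induction medium, exposed in duplicate for 48 h to 8-point half-log series from 100 uM in 0.5% DMSO. mRNA measured by qRT-PCR, normalized to ACTB/GAPDH/POLR2A; bidirectional fit versus DMSO.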

[2] = read-out: Interleukin 6 (IL6), IL6 (gene 3569); experiment: LTEA_HepaRG_IL6: Life Technologies and Expression Analysis (LTEA) Assay for Interleukin 6 (IL6) using HepaRG (AID 2283509)
In short: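 HepaRG cells exposed in duplicate for 48 h to eight half-log concentrations, top 100 uM, in 0.5% DMSO serum-free induction medium. mRNA measured by qRT-PCR, normalized to ACTB, GAPDH and POLR2A. Bidirectional fit versus DMSO.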

[3] = read-out: Interleukin 6 Receptor (IL6R), IL6R (gene 3570); experiment: LTEA_HepaRG_IL6R: Life Technologies and Expression Analysis (LTEA) Assay for Interleukin 6 Receptor (IL6R) using HepaRG (AID 2283510);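 on AC50: TaqMan qRT-PCR signal normalized to ACTB GAPDH and POLR2A housekeeping genes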
In short: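 Concentration-response in human liver HepaRG cells: eight concentrations from 100 uM downward by half-logs, 48 h exposure, 0.5% DMSO vehicle. IL6R mRNA change measured by qRT-PCR and fitted in both directions relative to vehicle.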

[4] = read-out: Keratin 19 (KRT19), KRT19 (gene 3880); experiment: LTEA_HepaRG_KRT19: Life Technologies and Expression Analysis (LTEA) Assay for Keratin 19 (KRT19) using HepaRG (AID 2283512)
In short: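 Differentiated HepaRG cells in serum-free induction medium, exposed 48 h in duplicate to 8 half-log concentrations up to 100 uM in 0.5% DMSO. KRT19 mRNA by qRT-PCR, normalized to ACTB, GAPDH, POLR2A; bidirectional fit vs DMSO.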

[5] = read-out: JUN Transcription Factor, JUN (gene 3725); experiment: LTEA_HepaRG_JUN: Life Technologies and Expression Analysis (LTEA) Assay for JUN Transcription Factor using HepaRG (AID 2283513)
In short: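 Human HepaRG liver cells receive test chemicals in 0.5% DMSO for 48 h across an eight-point range topping at 100 uM. Expression changes in JUN are scored in both directions against the DMSO vehicle.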

[6] = read-out: Lipase C (LIPC), LIPC (gene 3990); experiment: LTEA_HepaRG_LIPC: Life Technologies and Expression Analysis (LTEA) Assay for Lipase C (LIPC) using HepaRG (AID 2283514)
In short: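 HepaRG cells, 48 h after plating, treated in duplicate for 48 h in serum-free induction medium over 8 half-log concentrations from 100 uM, 0.5% DMSO. LIPC mRNA by TaqMan qRT-PCR normalized to ACTB/GAPDH/POLR2A; bidirectional fit versus DMSO.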

[7] = read-out: Lipoprotein lipase (LPL), LPL (gene 4023); experiment: LTEA_HepaRG_LPL: Life Technologies and Expression Analysis (LTEA) Assay for Lipoprotein lipase (LPL) using HepaRG (AID 2283515)
In short: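 Differentiated HepaRG cells, plated 48 h, then exposed 48 h in serum-free induction medium to 8 concentrations (top 100 uM, half-log steps) in 0.5% DMSO, duplicate. LPL mRNA measured by qRT-PCR, normalized to ACTB, GAPDH and POLR2A.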

[8] = read-out: MicroRNA 122 (MIR122), gene 406906; experiment: LTEA_HepaRG_MIR122: Life Technologies and Expression Analysis (LTEA) Assay for MicroRNA 122 (MIR122) using HepaRG (AID 2283516); further: the transcript read is the microRNA miR-122
In short: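 HepaRG, 48 h exposure, 8-pt half-log from 100 uM, 0.5% DMSO; TaqMan qRT-PCR; bidirectional fit vs DMSO.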

[9] = read-out: matrix metalloproteinase-10 (MMP10), MMP10 (gene 4319); experiment: LTEA_HepaRG_MMP10: Life Technologies and Expression Analysis (LTEA) Assay for matrix metalloproteinase-10 (MMP10) using HepaRG (AID 2283517)
In short: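 Differentiated HepaRG cells in serum-free induction medium exposed 48 h in duplicate to 8-point half-log series up to 100 uM in 0.5% DMSO. mRNA quantified by qRT-PCR, normalised to ACTB, GAPDH, POLR2A; bidirectional fit versus DMSO.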

[10] = read-out: MYC, MYC (gene 4609); experiment: LTEA_HepaRG_MYC: Life Technologies and Expression Analysis (LTEA) Assay for MYC using HepaRG (AID 2283518)
In short: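 Differentiated HepaRG cells exposed 48 h in serum-free induction medium to 8 concentrations (top 100 uM, half-log steps; 0.5% DMSO), duplicate. MYC mRNA measured by Fluidigm qRT-PCR, normalized to ACTB, GAPDH, POLR2A; bidirectional fit versus DMSO.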

[11] = read-out: matrix metalloproteinase-3 (MMP3), MMP3 (gene 4314); experiment: LTEA_HepaRG_MMP3: Life Technologies and Expression Analysis (LTEA) Assay for matrix metalloproteinase-3 (MMP3) using HepaRG (AID 2283519)
In short: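 HepaRG cells (~100,000/well) in serum-free induction medium were dosed in duplicate for 48 h with an 8-point half-log series from 100 uM, 0.5% DMSO. MMP3 mRNA was quantified by Fluidigm TaqMan qRT-PCR, normalized to three housekeeping genes.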

[12] = read-out: Paternally Expressed 10 (PEG10), PEG10 (gene 23089); experiment: LTEA_HepaRG_PEG10: Life Technologies and Expression Analysis (LTEA) Assay for Paternally Expressed 10 (PEG10) using HepaRG (AID 2283520);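 on AC50: PEG10 transcript by qRT-PCR normalised to ACTB GAPDH and POLR2A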
In short: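 Chemicals tested on HepaRG cells for 48 h, highest concentration 100 uM. PEG10 expression assessed by qRT-PCR relative to DMSO control.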

[13] = read-out: Protein phosphatase 2A (PPP2R4), PTPA (gene 5524); experiment: LTEA_HepaRG_PPP2R4: Life Technologies and Expression Analysis (LTEA) Assay for Protein phosphatase 2A (PPP2R4) using HepaRG (AID 2283522)
In short: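 Gene-expression endpoint in HepaRG hepatic cells: 48 h treatment across eight half-log concentrations up to 100 uM in 0.5% DMSO. PPP2R4 mRNA by qRT-PCR, normalized to three endogenous control genes.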

[14] = read-out: Phosphatase and tensin (PTEN), PTEN (gene 5728); experiment: LTEA_HepaRG_PTEN: Life Technologies and Expression Analysis (LTEA) Assay for Phosphatase and tensin (PTEN) using HepaRG (AID 2283523)
In short: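 HepaRG cells, 48 h after plating, exposed in duplicate for 48 h in serum-free induction medium to 8 half-log concentrations up to 100 uM (0.5% DMSO). PTEN mRNA by qRT-PCR, normalized to ACTB, GAPDH, POLR2A; bidirectional fit versus DMSO.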

[15] = read-out: solute carrier (SLC22A1), SLC22A1 (gene 6580); experiment: LTEA_HepaRG_SLC22A1: Life Technologies and Expression Analysis (LTEA) Assay for solute carrier (SLC22A1) using HepaRG (AID 2283524)
In short: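 Differentiated human HepaRG cells in serum-free induction medium, exposed 48 h in duplicate to 8-point half-log series from 100 µM top in 0.5% DMSO. SLC22A1 mRNA by TaqMan qRT-PCR normalized to ACTB, GAPDH, POLR2A; bidirectional fit versus DMSO.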

[16] = read-out: Pyruvate Dehydrogenase Kinase 4 (PDK4), PDK4 (gene 5166); experiment: LTEA_HepaRG_PDK4: Life Technologies and Expression Analysis (LTEA) Assay for Pyruvate Dehydrogenase Kinase 4 (PDK4) using HepaRG (AID 2283525)
In short: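 HepaRG cells plated 48 h, then switched to serum-free induction medium and exposed in duplicate for 48 h to 8 half-log concentrations from 100 uM in 0.5% DMSO. PDK4 mRNA measured by qRT-PCR, normalized to ACTB, GAPDH and POLR2A; bidirectional fit versus DMSO.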

[17] = read-out: NAD(P)H dehydrogenase [quinone] 1 (NQO1), NQO1 (gene 1728); experiment: LTEA_HepaRG_NQO1: Life Technologies and Expression Analysis (LTEA) Assay for NAD(P)H dehydrogenase [quinone] 1 (NQO1) using HepaRG (AID 2283526)
In short: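 Human HepaRG hepatic cells received chemicals for 48 h in serum-free induction medium with 0.5% DMSO, up to 100 uM. Expression was assessed by TaqMan qRT-PCR against housekeeping controls and fitted bidirectionally against DMSO.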

[18] = read-out: Nuclear factor erythroid 2-related factor 2 (Homo sapiens) (UniProt Q16236); experiment: LTEA_HepaRG_NFE2L2: Life Technologies and Expression Analysis (LTEA) Assay for Nuclear factor erythroid 2-related factor 2 (NFE2L2) Transcription Factor using HepaRG (AID 2283527)
In short: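 Differentiated human HepaRG cells, serum-free induction medium, exposed 48 h in duplicate to eight half-log concentrations up to 100 uM in 0.5% DMSO. NFE2L2 mRNA by Fluidigm TaqMan qRT-PCR, normalised to ACTB, GAPDH, POLR2A; bidirectional change versus DMSO.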

[19] = read-out: Potassium channel subfamily K member 1 (KCNK1), KCNK1 (gene 3775); experiment: LTEA_HepaRG_KCNK1: Life Technologies and Expression Analysis (LTEA) Assay for Potassium channel subfamily K member 1 (KCNK1) using HepaRG (AID 2283511)
In short: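 Differentiated HepaRG cells, 48 h exposure in serum-free induction medium with 0.5% DMSO; 8 concentrations, half-log from 100 uM, duplicate. KCNK1 mRNA by qRT-PCR, normalized to ACTB, GAPDH, POLR2A; bidirectional fit vs DMSO.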

Measured: AC50

Sequence of Nuclear factor erythroid 2-related factor 2 (Homo sapiens) (Q16236 whole entry, looked up): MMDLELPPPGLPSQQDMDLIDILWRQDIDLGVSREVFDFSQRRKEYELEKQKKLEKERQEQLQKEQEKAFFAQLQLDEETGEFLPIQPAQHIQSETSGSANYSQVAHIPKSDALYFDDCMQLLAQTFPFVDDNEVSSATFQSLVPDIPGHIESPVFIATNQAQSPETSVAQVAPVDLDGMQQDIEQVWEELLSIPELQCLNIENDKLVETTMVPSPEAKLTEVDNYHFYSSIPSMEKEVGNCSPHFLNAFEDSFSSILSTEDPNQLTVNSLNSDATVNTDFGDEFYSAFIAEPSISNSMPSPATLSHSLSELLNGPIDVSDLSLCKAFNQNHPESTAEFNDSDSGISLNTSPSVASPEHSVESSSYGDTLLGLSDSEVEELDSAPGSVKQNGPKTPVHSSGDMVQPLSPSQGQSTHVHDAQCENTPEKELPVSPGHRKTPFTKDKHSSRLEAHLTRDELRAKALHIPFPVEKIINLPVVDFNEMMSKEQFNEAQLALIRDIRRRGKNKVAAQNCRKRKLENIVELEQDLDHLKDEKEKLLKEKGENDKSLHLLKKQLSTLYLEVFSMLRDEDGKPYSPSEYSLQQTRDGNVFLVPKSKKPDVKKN

CCCCCCCCCCCCc1ccccc1S(=O)(=O)O
active: [1] 76.8 µM | [2] 79.6 µM | [3] 83 µM | [5] 34.7 µM | [6] 72 µM | [7] 11.7 µM | [8] 80.6 µM | [9] 82.8 µM | [10] 37.8 µM | [11] 26.9 µM | [13] 21.2 µM | [14] 12 µM | [15] 93.2 µM | [16] 10.8 µM | [18] 19.9 µM
inactive: [4] | [12] | [17]

CCCCC(CC)COC(=O)CCCCC(=O)OCC(CC)CCCC (configuration not stated)
not listed: [19]
inactive: all other assays above

CCCCCCCCC(=O)O
not listed: [19]
inactive: all other assays above

CC(C)(C)c1cccc(C(C)(C)C)c1O
not listed: [19]
inactive: all other assays above

OCCC(F)(F)C(F)(F)C(F)(F)C(F)(F)C(F)(F)C(F)(F)F
not listed: [19]
inactive: all other assays above

CC1=C(/C=C/C(C)=C/C=C/C(C)=C/C(=O)O)C(C)(C)CCC1
active: [19] 10.2 µM | [10] 22.7 µM | [11] 18 µM | [12] 9 µM | [15] 22.9 µM | [16] 33.8 µM | [17] 11 µM | [18] 20.4 µM
not listed: [3] | [4]
inactive: all other assays above

CCCOC(=O)c1ccc(O)cc1
not listed: [12] | [19]
inactive: all other assays above

CCCCCCCCOC(=O)CCCCCCCCC(=O)OCCCCCCCC
not listed: [1] | [19]
inactive: all other assays above

COC(=O)CCCCC(=O)OC
not listed: [19]
inactive: all other assays above

CCCOc1sc(C(=O)N2CCC(c3cc(CN)ccc3F)CC2)c(C)c1Br
not listed: [19]
inactive: all other assays above
